Records with an inconclusive call do not appear. The source made the active and inactive calls. Unless noted, the call rests on the fitted dose curve; in most records, active means well fitted curve in the direction sought with a large enough effect in the repeat runs; inconclusive means weak or mixed curves; inactive means no such curve, though single readings can be large; an effect the other way counts as inactive or inconclusive.
Tests used:
[1] = qHTS assay to identify small molecule antagonists of the estrogen related receptor (ERR) signaling pathway from Tox21 library - cell viability counter screen (AID 1224834); further: nearly all actives have a fitted effect of over 30% in size
Procedure, shortened: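 ERR reporter cells were plated 6 h before compound addition, then exposed to test compounds in DMSO for 17.5 h at 37 C. Viability was read as CellTiter-Fluor fluorescence after a 30-minute incubation at 37 C.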

[2] = biological target: Luciferin 4-monooxygenase (Photinus pyralis) (UniProt P08659); assay: qHTS assay to identify small molecule inhibitors of firefly luciferase (AID 1224835); further: series mostly up to about 120 µM; nearly all actives have a fitted effect of over 25% in size
Procedure, shortened: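 Quantitative HTS format; KM concentrations of both substrates. Purified P. pyralis FLuc activity quantified from luminescence images.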

[3] = qHTS assay to identify small molecule agonists of the constitutive androstane receptor (CAR) signaling pathway - cell viability counter screen (AID 1224836); further: series mostly up to about 92 µM; nearly all actives have a fitted effect of over 45% in size
Procedure, shortened: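 Counter screen multiplexed with the CAR reporter readout: HepG2 cells co-transfected with hCAR and the CYP2B6-2.2kb construct receive a 15-concentration compound series and 0.75 uM PK11195 (final), then CellTiter-Fluor fluorescence is read after 23 h.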

[4] = qHTS assay to identify small molecule antagonists of the constitutive androstane receptor (CAR) signaling pathway - cell viability counter screen (AID 1224837); further: series mostly up to about 92 µM; nearly all actives have a fitted effect of over 45% in size
Procedure, shortened: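 HepG2 cells stably expressing hCAR and a CYP2B6-2.2kb reporter were plated and pre-incubated 4 hr at 37 C/5% CO2, then given compounds at 15 concentrations plus 50 nM CITCO (final). After 23 hr, viability was read by CellTiter-Fluor fluorescence.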

[5] = qHTS assay to identify small molecule antagonists of the estrogen related receptor signaling pathway with the pleiotropic PPARgamma coactivator (PGC) from Tox21 10K library - cell viability counter screen (AID 1224840; active means well fitted cell-killing curve with a large enough effect in the repeat runs, not every such curve was filed as active; further: nearly all actives have a fitted effect of over 40% in size)
Procedure, shortened: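 PGC/ERR cells were seeded at 2,000 cells/well and left 6 hours at 37 C/5% CO2 before pin-tool addition of compounds in DMSO. After 17.5 hours at 37 C, CellTiter-Fluor was added and fluorescence read 30 minutes later.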

[6] = biological target: Thyrotropin receptor (Homo sapiens) (UniProt P16473); assay: qHTS assay to identify small molecule agonists of the thyroid stimulating hormone receptor (TSHR) signaling pathway (AID 1224843; calls by dose curve; further: nearly all actives have a fitted effect of over 45% in size)
Procedure, shortened: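 TSHR-expressing HEK293 cells (800 per well) were exposed to compounds for 30 min at room temperature. cAMP was then detected by HTRF competition with cAMP-d2 and anti-cAMP cryptate, read after 1 h at room temperature. Fifteen concentrations, triplicate.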

[7] = qHTS assay to identify small molecule agonists of the hypoxia (HIF-1) signaling pathway - cell viability counter screen (AID 1224844; calls by dose curve; further: nearly all actives have a fitted effect of over 50% in size)
Procedure, shortened: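 HRE-bla ME-180 cells in medium with 0.5% dialyzed FBS were preincubated 5 hrs at 37C, exposed to compounds for 17 hrs, then viability was read as CellTiter-Glo luminescence after 30 min at room temperature, in the reporter wells.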

[8] = qHTS assay to identify small molecule agonists of the hypoxia (HIF-1) signaling pathway (AID 1224846; active means well fitted activation curve with a large enough effect in the signal ratio in the repeat runs, not every such curve was filed as active; the % refers to the signal ratio)
Procedure, shortened: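 HRE-bla ME-180 cells (beta-lactamase reporter under hypoxia response element) were plated at 2,000 cells/well in medium with 0.5% dialyzed FBS, rested 5 hrs, then given compounds in DMSO for 17 hrs at 37C, 5% CO2. Reporter induction was read with CCF4-AM FRET substrate.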

[9] = qHTS assay to identify small molecule agonists of H2AX - cell viability counter screen (AID 1224847; calls by dose curve; further: top concentration of the series differs between compounds; nearly all actives have a fitted effect of over 30% in size)
Procedure, shortened: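 We seed wild-type CHO-K1 cells overnight, treat them for 3 hr at 37C with compounds in 15-concentration series, and quantify remaining viability by CellTiter-Glo luminescence.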

[10] = qHTS RealTime-Glo MT Cell Viability Assay in HepG2 cells - 24 hour (AID 1224867); further: nearly all actives have a fitted effect of over 50% in size
Procedure, shortened: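 Real-time, nonlytic viability: 600 HepG2 cells/well mixed with NanoLuc enzyme plus prosubstrate; 5 h settle, compound (DMSO) added by pintool; luminescence monitored over 40 h at 37 C.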

[11] = qHTS RealTime-Glo MT Cell Viability Assay in HEK293 cells - 32 hour (AID 1224868); further: top concentration of the series differs between compounds; nearly all actives have a fitted effect of over 50% in size
Procedure, shortened: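 Cells + reagent dispensed (600 cells/well, HEK293) → 5 h at 37 C/5% CO2 → 23 nL compound in DMSO pinned → 40 h at 37 C → luminescence read at 0, 8, 16, 24, 32, 40 h.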

[12] = A CellTox Green Cytotoxicity Assay to monitor cytotoxicity in HEK293 cells - 0 hour (AID 1224869); further: nearly all actives have a fitted effect of over 50% in size
Procedure, shortened: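 HEK293 cells premixed with CellTox Green dye were seeded at 600 cells/well and left 5 h at 37 C/5% CO2 before pin transfer of 23 nL compound in DMSO. Fluorescence from dye bound to dead-cell DNA was read during 40 h treatment.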

[13] = qHTS RealTime-Glo MT Cell Viability Assay in HepG2 cells - 40 hour (AID 1224870); further: nearly all actives have a fitted effect of over 50% in size
Procedure, shortened: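 HepG2 cells mixed with RealTime-Glo MT reagents (NanoLuc plus cell-permeant prosubstrate) were seeded at 600 cells/well, incubated 5 h at 37 C/5% CO2, then pinned with compounds in DMSO; nonlytic luminescence tracked viability during 40 h treatment.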

[14] = qHTS assay to identify small molecule antagonists of the estrogen related receptor signaling pathway with the pleiotropic PPARgamma coactivator (PGC) from Tox21 10K library (AID 1224841; call rule not given here)
Procedure, shortened: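 PGC/ERR reporter cells were seeded at 2,000 cells/well and held 6 hours at 37 C/5% CO2 before pin-tool addition of compounds in DMSO. After 18 hours at 37 C, One-Glo was added and luminescence read after 30 minutes at room temperature.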

[15] = qHTS assay to identify small molecule agonists of the estrogen related receptor signaling pathway with the pleiotropic PPARgamma coactivator (PGC) from Tox21 10K library (AID 1224842); further: nearly all actives have a fitted effect of over 15% in size
Procedure, shortened: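 PGC/ERR reporter cells (NTP line) were seeded 2,000 per well, rested 6 h at 37 C/5% CO2, then pin-dosed with compounds in DMSO for 18 h at 37 C; luciferase read by One-Glo luminescence after 30 min at room temperature.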

[16] = qHTS assay to identify small molecule agonists of H2AX (AID 1224845; active means well fitted activation curve with a large enough effect in the signal ratio in the repeat runs, not every such curve was filed as active; the % refers to the signal ratio)
Procedure, shortened: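 Wild-type CHO-K1 cells plated overnight, then exposed 3 hr at 37C to compounds at 15 concentrations (0.76% DMSO). Lysed, then HTRF anti-pH2AX(S139)-cryptate/anti-H2AX-d2 detection after 24 hr at room temperature; emissions 665 and 620 nm.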

[17] = qHTS assay to identify small molecule antagonists of the estrogen related receptor (ERR) signaling pathway from Tox21 library (AID 1224848); further: nearly all actives have a fitted effect of over 50% in size
Procedure, shortened: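 Cells: ERR line, 2,000/well; 6 h preincubation 37 C/5% CO2. Cpd in DMSO via pin tool; 18 h, 37 C. ONE-Glo, 30 min RT, luminescence.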

[18] = qHTS assay to identify small molecule agonists of the estrogen related receptor (ERR) signaling pathway from Tox21 library (AID 1224849; calls by dose curve; further: nearly all actives have a fitted effect of over 15% in size)
Procedure, shortened: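 ERR reporter cell line (NTP) seeded, rested 6 h at 37 C/5% CO2, then pinned with Tox21 compounds in DMSO. After 18 h at 37 C, ONE-Glo luciferase luminescence was read following 30 min at room temperature.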

[19] = biological target: Nuclear receptor subfamily 1 group I member 3 (Homo sapiens) (UniProt Q14994); assay: qHTS assay to identify small molecule antagonists of the constitutive androstane receptor (CAR) signaling pathway (AID 1224838); further: nearly all actives have a fitted effect of over 40% in size
Procedure, shortened: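 HepG2 cells stably co-transfected with hCAR and a CYP2B6-2.2kb luciferase reporter were seeded 4 h before compound addition at 15 concentrations. Cells were stimulated with 50 nM CITCO (final) for 24 h at 37 C; luciferase luminescence was then read.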

[20] = biological target: Nuclear receptor subfamily 1 group I member 3 (Homo sapiens) (UniProt Q14994); assay: qHTS assay to identify small molecule agonists of the constitutive androstane receptor (CAR) signaling pathway (AID 1224839); further: series mostly up to about 92 µM; nearly all actives have a fitted effect of over 15% in size
Procedure, shortened: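 A 15-concentration quantitative screen uses HepG2 cells co-transfected stably with human CAR and CYP2B6-2.2kb reporter. Treatment lasts 24 h with 0.75 uM PK11195 final present; ONE-Glo luminescence is the signal.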

Measured: Potency

Sequence of Nuclear receptor subfamily 1 group I member 3 (Homo sapiens) (Q14994 whole entry, looked up): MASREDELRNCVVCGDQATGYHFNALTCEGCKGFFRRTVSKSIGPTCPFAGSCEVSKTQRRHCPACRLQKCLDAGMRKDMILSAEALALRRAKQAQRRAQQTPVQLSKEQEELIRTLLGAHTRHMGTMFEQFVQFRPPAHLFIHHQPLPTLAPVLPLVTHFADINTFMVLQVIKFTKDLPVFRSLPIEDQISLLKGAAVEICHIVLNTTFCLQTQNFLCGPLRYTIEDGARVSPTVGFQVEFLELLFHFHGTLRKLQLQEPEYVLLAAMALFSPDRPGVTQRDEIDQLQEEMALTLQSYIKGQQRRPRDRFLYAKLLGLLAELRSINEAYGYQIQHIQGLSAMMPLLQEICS
Sequence of Thyrotropin receptor (Homo sapiens) (P16473 whole entry, looked up): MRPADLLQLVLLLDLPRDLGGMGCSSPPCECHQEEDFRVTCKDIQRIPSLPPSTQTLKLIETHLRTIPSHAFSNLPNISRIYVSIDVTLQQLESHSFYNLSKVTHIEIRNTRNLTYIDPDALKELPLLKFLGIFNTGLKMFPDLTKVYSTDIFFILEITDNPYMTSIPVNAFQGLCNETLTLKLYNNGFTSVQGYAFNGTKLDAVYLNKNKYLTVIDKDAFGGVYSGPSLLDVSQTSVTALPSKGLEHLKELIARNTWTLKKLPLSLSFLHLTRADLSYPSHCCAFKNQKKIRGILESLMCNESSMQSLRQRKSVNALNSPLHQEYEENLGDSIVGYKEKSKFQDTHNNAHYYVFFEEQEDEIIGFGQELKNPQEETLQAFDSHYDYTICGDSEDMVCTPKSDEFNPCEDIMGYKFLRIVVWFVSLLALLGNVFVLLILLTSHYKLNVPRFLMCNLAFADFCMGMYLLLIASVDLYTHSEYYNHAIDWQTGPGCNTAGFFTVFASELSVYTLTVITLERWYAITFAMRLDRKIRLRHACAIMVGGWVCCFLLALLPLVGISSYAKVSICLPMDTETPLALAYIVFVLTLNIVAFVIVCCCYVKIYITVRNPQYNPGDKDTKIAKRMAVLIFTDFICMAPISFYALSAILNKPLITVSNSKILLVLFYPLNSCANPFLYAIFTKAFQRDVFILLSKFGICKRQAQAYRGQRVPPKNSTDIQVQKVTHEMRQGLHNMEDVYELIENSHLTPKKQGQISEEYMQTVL
Sequence of Luciferin 4-monooxygenase (Photinus pyralis) (P08659 whole entry, looked up): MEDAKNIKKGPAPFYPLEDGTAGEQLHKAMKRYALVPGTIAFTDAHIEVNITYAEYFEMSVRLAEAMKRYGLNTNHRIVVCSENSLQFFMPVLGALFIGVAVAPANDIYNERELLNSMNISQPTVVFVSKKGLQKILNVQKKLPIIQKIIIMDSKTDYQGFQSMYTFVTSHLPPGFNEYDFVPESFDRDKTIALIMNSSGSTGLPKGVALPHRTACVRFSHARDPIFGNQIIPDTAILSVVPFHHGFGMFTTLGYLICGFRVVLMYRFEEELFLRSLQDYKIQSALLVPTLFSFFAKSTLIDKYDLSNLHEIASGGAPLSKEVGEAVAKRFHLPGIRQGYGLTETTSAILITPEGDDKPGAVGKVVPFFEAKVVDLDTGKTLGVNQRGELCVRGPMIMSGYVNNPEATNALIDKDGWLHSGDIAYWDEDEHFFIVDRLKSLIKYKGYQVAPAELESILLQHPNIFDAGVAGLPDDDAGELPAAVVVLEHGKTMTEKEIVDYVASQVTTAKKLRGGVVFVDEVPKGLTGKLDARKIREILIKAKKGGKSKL

CC(CO)(CO)[N+](=O)[O-]
not listed: [14] | [15] | [16] | [17] | [18] | [19] | [20]
inactive: all other assays above

O=S(=O)(O)c1cccc2ccccc12
not listed: [6] | [7] | [19] | [20]
inactive: all other assays above

CC(C)(CCC(=O)O)C(=O)O
not listed: [6] | [14] | [15] | [16] | [17] | [18]
inactive: all other assays above

CC(C)(N)C#N
not listed: [6] | [19] | [20]
inactive: all other assays above

NCCCC(N)(C(=O)O)C(F)F (configuration not stated)
not listed: [8] | [14] | [15] | [17] | [18] | [19] | [20]
inactive: all other assays above

O=S(=O)(O)c1cc(O)c(O)c(S(=O)(=O)O)c1
not listed: [6] | [14] | [15] | [16] | [17] | [18]
inactive: all other assays above

O=C(O)CNC(=O)c1ccccc1
not listed: [14] | [15] | [16] | [17] | [18] | [19] | [20]
inactive: all other assays above

CC(C(=O)O)c1cccc(Oc2ccccc2)c1 (configuration not stated)
not listed: [6] | [7] | [8] | [14] | [15] | [17] | [18]
inactive: all other assays above

COc1cc(C)nc(-n2nc(C)cc2OC)n1
not listed: [19]
inactive: all other assays above
